Where “and” joins values, the source holds several entries; their conditions need not be identical. Equal values may be shown once. About 2,000 (36%) of roughly 5,500 compounds were called active. About 18% were inconclusive and are not listed. Cut-off read from the data, not from the text of the source: active = normalized growth mostly below about 0.91 (no sharp cut-off); inconclusive = no clear call, values can overlap the other calls; inactive = mostly above about 0.92. This is one part of the list.
Test: chemical genetic growth profiling, strain panel (AID 1159580);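 note: tested at 20 µM; growth read once vehicle control cultures reached saturation at 30 °C; 1 = growth at the plate median or of vehicle wells; lower values mean less growth of the strain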
Settings: growth OD

Measured: normalized growth

CCC1C(=O)OCC1Cc1cncn1C (stereo unspecified)
inactive: S. cerevisiae deletion strains, locus YJR075W, strain HOC1, hits give low values 1.01 and 0.997 and 1.02 | S. cerevisiae deletion strains, locus YKL009W, strain mrt4, hits give low values 0.99 and 0.991 | S. cerevisiae deletion strains, locus YKL068W, hits give low values 1 and 0.995 | S. cerevisiae deletion strains, locus YKL085W, strain MDH1 (second series), hits give low values 1.01 and 1.04 | S. cerevisiae deletion strains, locus YKL085W, strain MDH1, hits give low values 1.01 and 1.04 | S. cerevisiae deletion strains, locus YKL160W, strain elf1, hits give low values 1.03 and 1.01 | S. cerevisiae deletion strains, locus YKL190W, strain CNB1, hits give low values 1.02 and 1.01 | S. cerevisiae deletion strains, locus YKR001C, strain vps1, hits give low values 1.01 | S. cerevisiae deletion strains, locus YKR026C, strain gcn3, hits give low values 1.02 and 0.993 | S. cerevisiae deletion strains, locus YKR091W, strain srl3, hits give low values 1.02 | S. cerevisiae deletion strains, locus YLL001W, strain dnm1, hits give low values 1.02 | S. cerevisiae deletion strains, locus YLL026W, hits give low values 1.01 and 1.02 | S. cerevisiae deletion strains, locus YLL041C, strain sdh2, hits give low values 1.01 and 1.02 | S. cerevisiae deletion strains, locus YLR027C, strain aat2, hits give low values 1.02 and 1.01 | S. cerevisiae deletion strains, locus YLR039C, strain RIC1, hits give low values 1.02 and 1.07 | S. cerevisiae deletion strains, locus YLR058C, strain SHM2, hits give low values 1.01 | S. cerevisiae deletion strains, locus YLR102C, strain apc9, hits give low values 1.01 and 0.998 | S. cerevisiae deletion strains, locus YLR113W, strain HOG1, hits give low values 0.972 | S. cerevisiae deletion strains, locus YLR221C, strain rsa3, hits give low values 1.02 and 1.01 | S. cerevisiae deletion strains, locus YLR258W, strain gsy2, hits give low values 1.02 and 1.01 | S. cerevisiae deletion strains, locus YLR262C, strain YPT6 (second series), hits give low values 1.04 and 1.05 | S. cerevisiae deletion strains, locus YLR262C, strain YPT6, hits give low values 1.04 and 1.1 | S. cerevisiae deletion strains, locus YLR268W, strain sec22, hits give low values 1.06 and 0.999 | S. cerevisiae deletion strains, locus YLR320W, strain mms22, hits give low values 1.03 and 1.02 | S. cerevisiae deletion strains, locus YLR330W, strain CHS5, hits give low values 1.01 | S. cerevisiae deletion strains, locus YLR342W, strain FKS1 (second series), hits give low values 0.996 and 1 | S. cerevisiae deletion strains, locus YLR342W, strain FKS1, hits give low values 1.02 | S. cerevisiae deletion strains, locus YLR357W, strain rsc2, hits give low values 0.988 and 0.997 | S. cerevisiae deletion strains, locus YLR370C, strain arc18, hits give low values 1.01 and 1.02 | S. cerevisiae deletion strains, locus YLR371W, strain rom2, hits give low values 1.01 and 0.995 | S. cerevisiae deletion strains, locus YLR384C, strain iki3, hits give low values 1.02 and 1.03 | S. cerevisiae deletion strains, locus YLR418C, strain cdc73, hits give low values 1.02 | S. cerevisiae deletion strains, locus YML016C, strain PPZ1, hits give low values 1.01 | S. cerevisiae deletion strains, locus YML032C, strain rad52, hits give low values 1.03 and 0.985 | S. cerevisiae deletion strains, locus YML120C, strain ndi1, hits give low values 1.02 and 1.03 | S. cerevisiae deletion strains, locus YML124C, strain tub3, hits give low values 1.01 and 0.994 | S. cerevisiae deletion strains, locus YMR058W, strain fet3, hits give low values 1.01 and 1.02 | S. cerevisiae deletion strains, locus YMR078C, strain ctf18, hits give low values 1.02 and 0.99 | S. cerevisiae deletion strains, locus YMR125W, strain sto1, hits give low values 1.02 | S. cerevisiae deletion strains, locus YMR129W, hits give low values 1.01 and 1.02 | S. cerevisiae deletion strains, locus YMR205C, strain PFK2, hits give low values 1.04 and 1.02 | S. cerevisiae deletion strains, locus YMR223W, strain ubp8, hits give low values 0.991 and 1 | S. cerevisiae deletion strains, locus YMR231W, strain pep5, hits give low values 1.02 and 1.01 | S. cerevisiae deletion strains, locus YMR263W, strain SAP30, hits give low values 1.01 and 0.995 and 1.02 | S. cerevisiae deletion strains, locus YMR307W, strain GAS1, hits give low values 0.989 and 1.01 and 0.99 | S. cerevisiae deletion strains, locus YNL067W, strain RPL9B, hits give low values 1.01 | S. cerevisiae deletion strains, locus YNL071W, strain lat1, hits give low values 1.01 and 1.02 | S. cerevisiae deletion strains, locus YNL128W, strain TEP1, hits give low values 1.01 | S. cerevisiae deletion strains, locus YNL153C, strain GIM3, hits give low values 1.02 and 0.971 | S. cerevisiae deletion strains, locus YNL175C, strain NOP13, hits give low values 1.01 and 0.972 | S. cerevisiae deletion strains, locus YNL183C, strain NPR1, hits give low values 0.95 | S. cerevisiae deletion strains, locus YNL197C, strain WHI3, hits give low values 1.01 and 0.989 | S. cerevisiae deletion strains, locus YNL209W, strain ssb2, hits give low values 1.02 | S. cerevisiae deletion strains, locus YNL224C, strain SQS1, hits give low values 1 and 0.989 | S. cerevisiae deletion strains, locus YNL233W, strain BNI4, hits give low values 1.01 and 1.02 | S. cerevisiae deletion strains, locus YNL248C, strain rpa49, hits give low values 1 and 1.01 | S. cerevisiae deletion strains, locus YNL250W, strain rad50, hits give low values 1.01 and 0.986 | S. cerevisiae deletion strains, locus YNL271C, strain bni1, hits give low values 1.01 | S. cerevisiae deletion strains, locus YNL298W, strain CLA4, hits give low values 1.01 and 0.999 | S. cerevisiae deletion strains, locus YNL307C, strain MCK1, hits give low values 1.02 and 1.01 | S. cerevisiae deletion strains, locus YNL322C, strain KRE1 (second series), hits give low values 1.02 | S. cerevisiae deletion strains, locus YNL322C, strain KRE1, hits give low values 1.01 | S. cerevisiae deletion strains, locus YNR049C, strain mso1, hits give low values 1.02 and 1.01 | S. cerevisiae deletion strains, locus YNR052C, strain pop2, hits give low values 1.01 and 0.997 | S. cerevisiae deletion strains, locus YOL006C, strain TOP1, hits give low values 1.1 and 1.08 | S. cerevisiae deletion strains, locus YOL012C, strain htz1 0.844 and 0.846 | S. cerevisiae deletion strains, locus YOL147C, strain pex11, hits give low values 1.02 and 0.99 | S. cerevisiae deletion strains, locus YOR001W, strain rrp6, hits give low values 0.998 and 1.02 | S. cerevisiae deletion strains, locus YOR061W, strain CKA2, hits give low values 1.01 and 1.02 | S. cerevisiae deletion strains, locus YOR069W, strain VPS5, hits give low values 1.01 | S. cerevisiae deletion strains, locus YOR070C, strain gyp1, hits give low values 1.02 | S. cerevisiae deletion strains, locus YOR080W, strain dia2, hits give low values 1.02 | S. cerevisiae deletion strains, locus YOR083W, strain WHI5 (second series), hits give low values 0.992 and 1 | S. cerevisiae deletion strains, locus YOR083W, strain WHI5, hits give low values 1.02 | S. cerevisiae deletion strains, locus YOR106W, strain vam3, hits give low values 1.02 | S. cerevisiae deletion strains, locus YOR136W, strain idh2, hits give low values 1.02 and 1 | S. cerevisiae deletion strains, locus YOR144C, strain elg1, hits give low values 1.02 and 0.993 | S. cerevisiae deletion strains, locus YOR184W, strain ser1, hits give low values 1.04 and 1.01 | S. cerevisiae deletion strains, locus YOR231W, strain MKK1, hits give low values 0.976 | S. cerevisiae deletion strains, locus YOR265W, strain rbl2, hits give low values 1.02 and 1.01 | S. cerevisiae deletion strains, locus YOR270C, strain vph1, hits give low values 1.02 and 1.07 | S. cerevisiae deletion strains, locus YOR290C, strain snf2, hits give low values 1.03 and 0.969 | S. cerevisiae deletion strains, locus YOR316C, strain cot1, hits give low values 1.02 and 0.999 | S. cerevisiae deletion strains, locus YPL051W, strain arl3, hits give low values 1.02 and 1.01 | S. cerevisiae deletion strains, locus YPL055C, strain LGE1, hits give low values 1.06 and 1 | S. cerevisiae deletion strains, locus YPL078C, strain atp4, hits give low values 1.02 and 1.01 | S. cerevisiae deletion strains, locus YPL106C, strain sse1, hits give low values 1.02 | S. cerevisiae deletion strains, locus YPL240C, strain hsp82, hits give low values 1.03 and 1.02 | S. cerevisiae deletion strains, locus YPL241C, strain CIN2, hits give low values 1.01 | S. cerevisiae deletion strains, locus YPL256C, strain CLN2, hits give low values 0.979 | S. cerevisiae deletion strains, locus YPR119W, strain clb2, hits give low values 1.01 and 0.99 | S. cerevisiae deletion strains, locus YPR141C, strain kar3, hits give low values 1.01 and 1 | S. cerevisiae deletion strains, locus YPR163C, strain tif3, hits give low values 1.03 and 0.994 | S. cerevisiae deletion strains, locus YPR167C, strain met16, hits give low values 1.02 and 0.995 | S. cerevisiae deletion strains, strain wtn01, hits give low values 1.03 and 0.997 | S. cerevisiae strains, strain wild type, hits give low values 1.01

From PubChem BioAssay AID1159580 (chemical genetic matrix, 2015)
